Molecules are shown by their SMILES. Several values for one entry are separate records, joined by “and”; a condition that tells them apart may be missing. Equal values may be shown once. Among all 16,000 compounds or so, about 2,600 (16%) were called active. About 20% were inconclusive and are not listed. Calls come from the whole dose curve; as a rule, active = well fitted curve in the direction sought with a large enough effect; inconclusive = small, poorly fitted or top-dose-only effect, or effect the other way; inactive = no such curve, though single readings can be large or run the other way. Not all results are given here. The source holds several records for some structures; these can differ, active in one and inactive in another.
% is set by controls: 0 for no effect and ±100 for the full control effect.

The target of the assay is Cytochrome P450 2D6 (Homo sapiens) (UniProt P10635). Description: Cytochrome panel assay with activity outcomes. Particulars: recombinant CYP, pro-luciferin dealkylation, luminescence, p450-cyp2d6; series mostly up to 57.1 µM.
Chain of Cytochrome P450 2D6 (Homo sapiens) (P10635 whole entry, looked up): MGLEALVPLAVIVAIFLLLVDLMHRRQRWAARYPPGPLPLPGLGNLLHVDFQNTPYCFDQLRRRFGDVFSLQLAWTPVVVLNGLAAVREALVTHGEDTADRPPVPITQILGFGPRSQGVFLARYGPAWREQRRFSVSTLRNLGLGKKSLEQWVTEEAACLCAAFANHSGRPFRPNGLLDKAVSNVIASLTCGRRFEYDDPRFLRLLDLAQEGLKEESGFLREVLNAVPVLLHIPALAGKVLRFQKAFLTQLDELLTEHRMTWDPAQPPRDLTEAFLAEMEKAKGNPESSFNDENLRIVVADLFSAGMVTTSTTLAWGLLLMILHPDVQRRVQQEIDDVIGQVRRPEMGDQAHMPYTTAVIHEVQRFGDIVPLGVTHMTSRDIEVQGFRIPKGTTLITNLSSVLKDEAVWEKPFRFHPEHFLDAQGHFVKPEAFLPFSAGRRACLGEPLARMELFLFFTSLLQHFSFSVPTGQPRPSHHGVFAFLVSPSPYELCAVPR
Regarding `Cc1cccc(NC(=S)N2CCC(N(C)CC3CCCO3)CC2)c1C` (centres undefined), the AC50 result was “inactive”.
Turning to `Oc1ccccc1-c1nnc(-c2ccc(C(F)(F)F)cc2)o1`, the AC50 result is “inactive”.
Same read-out and setting: the same measure for `COc1ccc(C(C(=O)NC2CCCCC2)N(C(=O)CCCC(=O)Nc2ccccn2)c2ccc3c(c2)OCCO3)cc1` (centres undefined): “inactive”.
Regarding `COCCNC(=O)CCn1c(=O)oc2ccccc21`, the AC50 result was “inactive”.
On the same count and under the same terms, then `O=[N+]([O-])c1ccc(N2CCCC2)cc1NCc1ccccc1`, with “inactive”; and `CCOc1ccccc1CNCCN1CCOCC1`, with 12.6 µM (active).
Regarding `CN(C)CCn1c(=O)n(Cc2ccco2)c(=O)c2c3c(sc21)CCCCC3`, the AC50 is 1.58 µM (active).
With `CCN(CC)S(=O)(=O)N1CCC(C(=O)NC2CCCC2)CC1`, the AC50 result is “inactive”.
Same read-out and setting: then `O=C(O)CCCCCNC(=O)c1ccccc1Br`, with “inactive”.
On to `COc1ccc(C(=O)N/N=C/c2cccc3cccnc23)cc1`, for which the AC50 entry was “inactive”.
The same measure, in the same setting: then `C/C(Cn1nc([N+](=O)[O-])cc1C)=N\NC(=O)c1ccc(O)cc1O`, with “inactive”.
For `O=C1[C@H]2O[C@@H]2[C@@H](O)[C@H]2[C@H]1CCn1c(=O)n(Cc3cc4c(cc3Cl)OCO4)c(=O)n12`, the activity, negative = inhibition was -11.5% [at 11.4 µM] (inactive).
Turning to `CC(=O)SCC[N+](C)(C)C`, the AC50 result was “inactive”.
Turning to `COCCNC(=O)C(c1ccc(C)o1)N(CC1CCCO1)C(=O)Cn1nnc2ccccc21` (centres undefined), the AC50 entry was “inactive”.
Regarding `O=c1c(-c2cccc(Cl)c2)nc2cncnc2n1-c1ccccc1`, the AC50 entry was “inactive”.
Take `COc1cc(C(=O)NC(=S)Nc2cccc(-c3cc4ccccc4oc3=O)c2)cc(OC)c1OC`: the AC50 entry is “inactive”.
Take `CCOC(=O)N/N=C/c1ccc(F)cc1`: the AC50 result is “inactive”.
Consider `N#CCCn1c(=O)c(-c2ccc(F)cc2)nc2cnc(Oc3cccc(Cl)c3)nc21`, for which the AC50 result is “inactive”.
On to `COc1ccc(Oc2ncc3nc(-c4cn(C)c5ccccc45)c(=O)n(C)c3n2)cc1`, for which the AC50 result was “inactive”.
Consider `N[C@@H](Cc1cc(CP(=O)(O)O)cc(-c2ccccc2Cl)c1)C(=O)O`, for which the AC50 result was “inactive”.
For the molecule `C[N+](C)(CCCCCC[N+](C)(C)CCCN1C(=O)c2cccc3cccc(c23)C1=O)CCCN1C(=O)c2cccc3cccc(c23)C1=O`, the AC50 result is “inactive”.
Consider `Cc1nc2cnc(N(C)C)nc2n(-c2ccccc2)c1=O`, for which the AC50 entry was “inactive”.
As to `C[N+](C)(C)CCOC(N)=O`, the AC50 entry is “inactive”.
In the case of `O=C(O)c1cc(=O)c2ccc(Cl)cc2[nH]1`, the AC50 entry was “inactive”.
The same measure, in the same setting: then `Cn1cc(-c2nc3cnc(N4CCOCC4)nc3n(C3CC3)c2=O)c2ccccc21`, with “inactive”.
With `O=C(CSc1c[nH]c2ccccc12)N1CCOCC1`, the AC50 entry is “inactive”.
`COc1ccc(NC2=NC(=S)N(c3ccc(C)cc3)C23CCCCC3)cc1`: the AC50 entry is “inactive”.
Regarding `Cc1ccc(NC(=O)c2ccc(NCC3CCCO3)c([N+](=O)[O-])c2)cc1Cl` (centres undefined), the AC50 entry is “inactive”.
As to `CCN(CC)CCN1c2ccccc2Sc2ccc3ccccc3c21`, the AC50 is 0.631 µM (active).
For the molecule `Cc1nc2cnc(N3CCN(C)CC3)nc2n(CCc2ccccc2)c1=O`, the AC50 is 2.51 µM (active).
Consider `O=S(=O)(/N=C(/Nc1ccccn1)c1ccccc1)c1ccc(Cl)cc1`, for which the AC50 result is “inactive”.
For the molecule `COc1nc(C)nc(Cl)c1NC1=NCCN1`, the AC50 result is “inactive”.
Regarding `Cc1cccc(NC(=O)c2cccc(N3C(=O)C4C5CCC(C5)C4C3=O)c2)c1C` (centres undefined), the AC50 result is “inactive”.
Take `FC(F)(F)c1nnc2c(Sc3ccccc3)nc3ccc(Cl)cc3n12`: the AC50 result was “inactive”.
On to `O=C(O)c1c[nH]c2c(ccc3[nH]cc(C(=O)O)c(=O)c32)c1=O`, for which the activity, negative = inhibition is -3.58% [at 11.4 µM] (inactive).
As to `Cc1ccc2c(c1)N[C@H](c1ccc(C(=O)O)cc1)c1cccn1-2`, the activity, negative = inhibition is -2.93% [at 11.4 µM] (inactive).
Turning to `Cn1c(=O)c2c(nc(N/N=C\c3ccccc3C(=O)O)n2C)n(C)c1=O`, the activity, negative = inhibition was 5.12% [at 11.4 µM] (inactive).
For the molecule `CC(Oc1ccc(O)cc1)(P(=O)(O)O)P(=O)(O)O`, the AC50 result was “inactive”.
Consider `CNC(=O)[C@H](C)[C@@H]1C[C@@]1(C)[C@@H](NC(=O)OCc1ccccc1)c1ccccc1`, for which the AC50 is 3.16 µM (active).
Consider `OC[C@H]1O[C@H](n2cnc3c(NC4CCCC4)nc(Cl)nc32)[C@@H](O)[C@@H]1O`, for which the AC50 result was “inactive”.
For `CC(=O)ON(C(C)=O)S(=O)(=O)c1ccc(Cl)cc1`, the AC50 result is “inactive”.
The same measure, in the same setting: then `Cc1cc(C)nc(SCC(=O)Nc2ccccc2[N+](=O)[O-])n1`, with “inactive”; and `C[C@@H]1CCc2cc(F)cc3c(=O)c(C(=O)O)cn1c23`, with “inactive”; and `COc1ccc(-c2cc(=O)c3c(O)cc(O)cc3o2)cc1`, with 12.6 µM (active).
On to `Fc1ccccc1OCCCCCCN1CCCC1`, for which the AC50 is 14.1 µM (active).
Regarding `Cc1c(C)c2c(c(C)c1O)CC[C@@](C)(CCC[C@@H](C)CCC[C@@H](C)CCCC(C)C)O2`, the AC50 result was “inactive”.
Same read-out and setting: then `Cc1cc(C(F)(F)F)n2nc(-c3cnn(C)c3C(F)(F)F)cc2n1`, with “inactive”; and `Oc1ccc([C@@H]2CNCCc3c2cc(O)c(O)c3Cl)cc1`, with “inactive and 3.16 µM (active)”; and `COCCn1c(=O)c(-c2ccc(Cl)cc2)nc2cnc(Oc3ccccc3)nc21`, with “inactive”.
Consider `O=C(O)C1C2CCC(C2)C1C(=O)NCc1ccco1` (centres undefined), for which the AC50 entry is “inactive”.
Take `O=C(c1ccccc1)c1ccc(OCC(O)CN2CCN(Cc3ccccc3)CC2)cc1` (centres undefined): the half-maximal activity concentration (AC50) is 3.16 µM (active).
Same read-out and setting: the same measure for `Cc1c(Nc2ncccc2C(=O)O)cccc1C(F)(F)F`: “inactive”; for `COc1cnc(NS(=O)(=O)c2ccc(N)cc2)nc1`: “inactive”.
As to `O=[N+]([O-])c1ccc(C=Nc2ccc(Cl)cc2Cl)s1`, the AC50 entry was “inactive”.
As to `Cc1onc(C(=O)/C=C/N(C)C)c1C(=O)Nc1nccs1`, the AC50 result was “inactive”.
Still for that read-out and setting: the same measure for `COc1cc(CNn2nnnc2N)ccc1OCc1c(Cl)cccc1Cl`: “inactive”; for `COCCCn1c(=S)[nH]c2ncccc2c1=O`: “inactive”; for `O=C(NCc1ccc(Cl)cc1)c1ccc(Cl)cc1[N+](=O)[O-]`: “inactive”.
Same read-out and setting: then `Cc1noc(C)c1-c1cncnc1N(C)Cc1ccco1`, with “inactive”.
Turning to `Cc1cc(NC(=O)CSc2nc3ccccc3c(=O)n2CCCC(=O)NCc2ccco2)n[nH]1`, the AC50 is 15.8 µM (active).
For `Cc1noc(C)c1-c1cc(N2CCN(C)CC2)ncn1`, the AC50 entry is “inactive”.
In the case of `CO[C@H]1COC(=O)[C@@H](C)COC(=O)[C@@H](Cc2ccccc2)NC(=O)C/C=C\[C@H]1C`, the activity, negative = inhibition was 0.386% [at 11.4 µM] (inactive).
In the case of `O=C(Nc1ccc2nc(SCc3ccc(Cl)cc3)sc2c1)c1ccccc1C(=O)N1CCOCC1`, the AC50 result was “inactive”.
Turning to `O=C(Nc1cnn(Cc2ccc(Cl)cc2Cl)c1)c1cc(-c2cccs2)on1`, the AC50 entry is “inactive”.
Turning to `Cc1ccccc1-c1cc(C(=O)n2cccn2)c2cc(Cl)ccc2n1`, the AC50 result was “inactive”.
`C[C@@H](C(=O)Nc1ccc2ccccc2c1)[C@@H]1C[C@@]1(C)[C@@H](NS(=O)(=O)c1ccc(-c2ccccc2)cc1)c1ccccc1`: the AC50 entry is “inactive”.
For `COc1ccc(OC)c(NC(=O)c2c3c(nc4ccccc24)CCC3)c1`, the AC50 result is “inactive”.
As for `C=CC[C@@H]1C=C[C@@H](O/N=C\[C@@H](OC)[C@H](C)/C=C\CC(=O)OC)[C@@H](CO)O1`, the activity, negative = inhibition was 4.18% [at 11.4 µM] (inactive).
For the molecule `CC1(C)CC(O)CC(C)(C)N1CC(O)COCCOc1ccc(Br)cc1` (centres undefined), the AC50 was 14.1 µM (active).
In the case of `C[C@]1(c2ccccc2)OC(C(=O)O)=CC1=O`, the AC50 entry is “inactive”.
Take `Cc1ccc(-c2nc3ncccn3c2NC(=O)C2CC2)cc1`: the AC50 result is “inactive”.
On to `COc1ccc(-c2coc3cc(OC)cc(O)c3c2=O)cc1`, for which the AC50 is 0.0355 µM (active).
Regarding `COc1cc(/C=N/NC(=O)c2ccncc2)ccc1OC(=O)c1ccc([N+](=O)[O-])cc1`, the AC50 result was “inactive”.
The same measure, in the same setting: then `COc1cc(/C=C(\C#N)C(=O)c2ccc(O)c(O)c2)cc(I)c1O`, with “inactive”.
Regarding `CCCNC(=O)OC[C@@H]1O[C@H](CCO/N=C(\C)CCN2CCc3nc(CC)c(CC)cc3C2)C=C[C@@H]1Oc1ccc(OC)cc1`, the activity, negative = inhibition is -13.6% [at 11.4 µM] (inactive).
On to `COCCn1c(=O)c(-c2ccc(OC)cc2)nc2cnc(N3CCOCC3)nc21`, for which the AC50 entry was “inactive”.
Regarding `CO[C@@H]1COC(=O)CC=C[C@@H](C)[C@@H]2C=C[C@@H](O)[C@@H](COC(=O)C/C=C\[C@H]1C)O2`, the activity, negative = inhibition is 20% [at 11.4 µM] (inactive).
As for `COc1ccc(CNc2ncnc3ccc(-c4ccoc4)cc23)c(OC)c1`, the AC50 is 10 µM (active).
As for `COCCn1c(=O)c(C)nc2cnc(Oc3cccc(Cl)c3)nc21`, the AC50 entry was “inactive”.
For `Cc1cccc(C)c1NC(=O)CN1CCN(CCCC(c2ccc(F)cc2)c2ccc(F)cc2)CC1`, the AC50 is 5.01 µM (active).
The same measure, in the same setting: then `FC(F)(F)c1cc(CN2CC3(CCNCC3)C2)cc(C(F)(F)F)c1`, with “inactive”; and `CCOc1ccc(-c2nnc3ccc(SCC(=O)NCc4ccco4)nn23)cc1`, with “inactive”; and `COc1ccc(CNc2nc(-c3c(C)noc3C)nc3ccccc23)c(OC)c1`, with “inactive”.
With `O=C(/C=C\c1ccccc1)c1ccccc1O`, the activity, negative = inhibition was -5.64% [at 11.4 µM] (inactive).
Regarding `CON(C)C(=O)c1nnc2c(n1)[nH]c1ccccc12`, the activity, negative = inhibition was -2.74% [at 11.4 µM] (inactive).
For the molecule `Cc1cc(C)n(CC(=O)N/N=C/c2ccco2)n1`, the AC50 entry was “inactive”.
As to `Cn1c(-c2ccc(F)cc2)cnc1NCc1cccc(F)c1`, the AC50 was 0.0562 µM (active).
Take `CC#CCCCC(=O)Nc1ccc(C(=O)O)cc1`: the AC50 entry was “inactive”.
In the case of `c1ccc(-n2ncc3c(NCCCN4CCOCC4)ncnc32)cc1`, the AC50 entry was “inactive”.
The same measure, in the same setting: the same measure for `CCOCCCN1C(=O)CN(C2CCCCCC2)C(=O)C1c1ccc(OC)cc1` (centres undefined): “inactive”.
Still for that read-out and setting: then `O=c1c(-c2ccccc2)nc2cnc(N3CCOCC3)nc2n1CCc1ccccc1`, with “inactive”; and `O=C(Cn1cccc1C(=O)c1ccccc1)NCc1cccs1`, with 5.01 µM (active).
Take `Cc1ccc(C)c2sc(NC(=O)c3ccc(N4CCCCC4)c([N+](=O)[O-])c3)nc12`: the AC50 entry was “inactive”.
In the case of `O=C(OCc1nc2ccccc2[nH]1)C12CC3CC(CC(C3)C1)C2`, the AC50 is 15.8 µM (active).
As for `CCC[C@H](Sc1nc(N)nc2nc[nH]c12)C(=O)O`, the activity, negative = inhibition is 1.31% [at 11.4 µM] (inactive).
Consider `Cc1ccc(C(=O)NC(=S)Nc2cc(C(F)(F)F)ccc2Cl)cc1`, for which the AC50 entry is “inactive”.
On the same count and under the same terms, then `Cc1ccc(S(=O)(=O)NCC(=O)N(CC(=O)NCc2ccco2)Cc2cccs2)cc1`, with 3.98 µM (active).
Regarding `O=C1OCCC1Sc1nnnn1-c1ccccc1` (centres undefined), the AC50 result is “inactive”.
Still for that read-out and setting: then `FC(F)(F)c1cccc(N2CCN(CC3CC4C=CC3C4)CC2)c1` (centres undefined), with 2.51 µM (active).

One may read the AC50 as the midpoint of the concentration-response curve, whichever way the signal moves.

(Values after PubChem BioAssay AID1851 (National Center for Advancing Translational Sciences (NCATS), 2009).)
